High-throughput results from PubChem.
Most compounds without a hit are left out; they make up all but 2.2% or so of the library.
PAX8 reporter: inhibitors of PAX8-driven TPO luciferase reporter, primary screen, RMG-I cells, single concentration. SteadyGlo, 24 h. inhibition, % at 12.6 µM. 360,000 compounds, 1.2% hits. AID 652154, 2013;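 active = mean replicate inhibition at least 60% with every replicate also reaching 60%; inconclusive = only one of the two criteria is met; inactive = mean below 60% and not all replicates reaching 60%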;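 also: luciferase light reporting Pax8 driven TPO promoter activity; plate controls were median of neutral control wells for no effect and mitoxantrone controls for full effect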
LGR2 antag: inhibitors of bursicon-induced LGR2 CRE-luciferase signal, primary screen, cell-based, HEK293, CRE-luciferase reporter, bursicon stimulation. AID 720647, 2013. bursicon-stimulated, 4 h. inhibition, % at 9.99 µM. Drosophila bursicon receptor LGR2 (rickets). 380,000 compounds, 0.35% hits;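 active = drop in luminescence signal, shown as inhibition above about 50% in the replicate tests, limit read from the data, passing the limit was not always enough; inconclusive = probably only some replicates passing the limit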;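 also: agonist challenge used bursicon conditioned medium at about half maximal strength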
EBV LMP1 NFkB: EBV LMP1-driven NF-kappaB luciferase reporter inhibitors, primary screen, cell-based, luminescence, single point | inhibition, % at 12.5 µM | LMP1-induced NF-kappaB luciferase reporter cells | 350,000 compounds, 0.69% hits; in the data active = inhibition above about 41%; inconclusive = no clear call, values can overlap the other calls;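 also: 0% = neutral control wells and 100% = reference inhibitor control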
Shn3 inh set2: reduction of Shn3 3'UTR firefly luciferase signal, primary screen, Schnurri-3 inhibitor project, cell-based, Clone20 osteoblasts, set 2 | Clone20 osteoblast Shn3 3'UTR firefly luciferase, 24 h | inhibition, % at 12.5 µM | 360,000 compounds, 0.52% hits | AID 588674, 2011;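 active = mean inhibition of at least 75% with every replicate also reaching 75%; inconclusive = mean inhibition at least 75% but some replicate below; inactive = mean inhibition below 75%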;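 also: 0% = median of neutral control wells and 100% = pilot-screen positive control compound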
EWS-Fli inh: EWS/Fli-driven NR0B1 reporter inhibitors, primary screen, A673 cells, NR0B1 luciferase, luminescence, MLPCN library. 350,000 compounds, 0.67% hits. inhibition, % at 12.6 µM. viability-normalised;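 active = mean inhibition of at least 50% after viability correction, with every replicate also passing that limit; inconclusive = mean reaches 50% but only one of two replicates passes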;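 also: firefly luciferase signal divided by Alamar Blue viability fluorescence both relative to DMSO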
TRPM1 prom inh: inhibitors of MITF-dependent TRPM1 promoter reporter, primary screen, cell-based, SK-MEL-5, single point, luciferase. SK-MEL-5 TRPM1 promoter luciferase, 24 h. inhibition, % at 12.5 µM. 330,000 compounds, 0.83% hits;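 active = mean inhibition across replicates of 60% or more, whatever share of single replicates reaches that level; inconclusive = some that reach 60%, reason not given; inactive = mean inhibition across replicates below 60%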
* marks the source's active call; other numbers are inactive results; ? = inconclusive; / = no result given; ! = not confirmed by another sample.

SMILES | PAX8 reporter | LGR2 antag | EBV LMP1 NFkB | Shn3 inh set2 | EWS-Fli inh | TRPM1 prom inh
CN1CCN(C(=O)c2ccc3c(c2)N(C)C(=O)/C(=C/c2cccc(Cl)c2)S3)CC1 | 13.5 | 4.6 | 4.8 | 6.0 | 16.1 | -17.0
Cc1cccc(/C=C2\CCC(=C3SCCCS3)C2=O)c1 | / | / | 48.1* | 51.8 | / | 33.1
CC(C)(C)c1ccc(C(=O)O/N=C(\N)c2ccccc2)cc1 | 30.3 | 91.0* | 56.8* | 69.7 | 76.1* | 68.7*
COc1ccc(-c2cc(C3CCN(c4ccc(C(C)=O)cc4[N+](=O)[O-])CC3)[nH]n2)cc1 | 84.9* | / | 4.0 | ? | / | 19.5
CCC(=O)NC(c1ccco1)c1cc(Cl)c2cccnc2c1O (configuration not stated) | 85.5* | -13.2 | 12.8 | 83.3 | 19.1 | 35.7
C[C@@H]1CCCCO[C@@H](CN(C)S(=O)(=O)c2cccs2)[C@H](C)CN([C@H](C)CO)C(=O)c2cc(NC(=O)Nc3ccc(C(F)(F)F)cc3)ccc2O1 | 79.8* | 8.4 | / | / | 7.1 | /
OCc1nc2ccccc2n1Cc1ccc(Cl)cc1 | 2.2 | 8.1 | -6.3 | 14.1 | 14.1 | 5.0
COC(=O)[C@@]1(CCS(=O)(=O)c2ccccc2)COC(c2ccc(OCCCO)cc2)=N1 | 10.4 | / | / | / | 79.8* | /
C[C@H]1CCCCO[C@H](CN(C)Cc2ccc3c(c2)OCO3)[C@@H](C)CN([C@@H](C)CO)C(=O)c2cc(NC(=O)Nc3ccc(C(F)(F)F)cc3)ccc2O1 | 66.7* | -6.6 | / | / | 74.7* | /
Cc1ccccc1-c1ccc([C@@H]2[C@H]3CN(C(=O)Cc4ccccn4)CC(=O)N3[C@H]2CO)cc1 | 1.7 | -6.6 | / | / | -4.5 | /
C[C@@H]1CN([C@@H](C)CO)C(=O)Cc2cc(NS(C)(=O)=O)ccc2O[C@@H]1CN(C)Cc1ccc(-c2ccccc2)cc1 | 5.0 | -2.3 | / | / | / | /
O=C(NCc1ccc(OC(F)(F)F)cc1)C1CC(c2c(Cl)cccc2Cl)=NO1 (configuration not stated) | -12.4 | -20.4 | 41.3* | 12.7 | -9.5 | /
CC(C)NC(=O)Nc1ccc2c(c1)CC(=O)N([C@@H](C)CO)C[C@@H](C)[C@H](CN(C)Cc1ccc3c(c1)OCO3)O2 | -1.2 | -13.1 | / | / | / | /
CCc1nnc(NC(=O)c2nc(S(=O)(=O)Cc3ccc(C)cc3)ncc2Cl)s1 | 6.1 | -21.6 | 10.2 | 93.7* | / | 69.5*
COc1ccccc1/C=C1\SC(=S)N(CC(=O)Nc2nnc(C)s2)C1=O | -0.4 | -7.2 | / | / | 60.0* | /
O=C(/C=C/c1ccc(Cl)c([N+](=O)[O-])c1)Nc1ccc(NC(=O)c2ccco2)cc1 | 14.8 | -27.0 | -0.7 | -2.4 | -3.7 | 3.3
O=C1CC(Sc2nnnn2-c2ccccc2)C(=O)N1c1cccc(Cl)c1 (configuration not stated) | / | / | -7.4 | 89.7* | / | 16.0
O=C(Nc1cccc(Cl)c1)c1ccccc1 | -136.2 | -66.7 | -12.4 | -31.9 | -65.3 | -80.1
C[C@@H]1CN([C@H](C)CO)C(=O)c2cc(NC(=O)Nc3ccc(C(F)(F)F)cc3)ccc2O[C@@H](C)CCCCO[C@H]1CN(C)Cc1ccc2c(c1)OCO2 | 108.1* | 7.1 | / | / | 76.8* | /
Cn1c(=O)c([N+](=O)[O-])c(-n2ccnc2)c2ccccc21 | 44.4 | 15.7 | -0.8 | -17.9 | 48.7 | 89.5*
CC=Cc1ccc2n(c1=O)C[C@@H]1[C@@H](CO)[C@H](C(=O)NCc3ccncc3)N(Cc3cncnc3)[C@H]21 (mixture of isomers) | / | 5.1 | / | / | 1.2 | /
CO[C@@H]1CN(C)C(=O)c2cc(NC(=O)Nc3ccccc3F)ccc2OC[C@H](C)N(CC2CC2)C[C@@H]1C | 2.0 | -5.3 | / | / | -2.1 | /
O=C(Nc1cc(C(=O)N2CCCC2)ccc1N1CCCC1)c1ccccc1F | / | / | 50.6* | 15.9 | / | 26.7
C[C@H]1CN([C@@H](C)CO)C(=O)c2cccc(NC(=O)C3CCOCC3)c2O[C@H]1CN(C)C | -9.3 | -0.6 | / | / | -5.0 | /
COC1C=CC=C(C)C(=O)NC2=CC(=O)C(N)=C(CC(C)CC(OC)C(O)C(C)C=C(C)C1OC(N)=O)C2=O (configuration not stated) | 41.2 | 49.9 | 72.3* | 86.9* | 2.9 | 64.9*
SMILES | PAX8 reporter | LGR2 antag | EBV LMP1 NFkB | Shn3 inh set2 | EWS-Fli inh | TRPM1 prom inh
Oc1ccc(C[C@H]2CN([C@@H](Cc3cccc(O)c3)CN3CCC[C@@H]3CN3C(=S)NC[C@@H]3Cc3ccccc3)C(=S)N2CC2CCCCC2)cc1 | 74.9* | 38.0 | / | 63.8 | 31.5 | /
Cc1ccc(N2CN(Cc3ccco3)CNC2=S)c(C)c1 | 61.3* | 10.5 | 0.0 | -2.1 | 13.2 | 2.0
COC(=O)C[C@@H]1CC[C@H]2[C@@H](COc3ccc(NC(=O)c4ccccc4F)cc3C(=O)N2C)O1 | -18.5 | -8.8 | / | / | 1.2 | /
CCc1ccc(OCC(=O)NC(NC(=S)Nc2ccccc2C)C(Cl)(Cl)Cl)cc1 (configuration not stated) | 116.0* | 22.4 | 7.6 | 59.9 | 22.1 | 14.7
COc1cccc(C(NC(C)=O)c2ccc3cccnc3c2O)c1 (configuration not stated) | 69.0* | 11.0 | 49.7* | 83.4 | 23.6 | 83.5*
N#CCC(=O)N/N=C/c1cn(Cc2ccccc2C#N)c2ccccc12 | 3.2 | 10.4 | -6.9 | 12.6 | 5.2 | 8.1
C[C@H](CO)N1C[C@H](C)[C@H](CN(C)C(=O)Nc2ccc(F)cc2)Oc2ccc(NC(=O)Cc3ccccc3)cc2CC1=O | -13.7 | 6.5 | / | / | -5.7 | /
Cc1ccc(S(=O)(=O)Nc2cccc3c2O[C@@H](CN(C)C(=O)Nc2ccc(C(F)(F)F)cc2)[C@@H](C)CN([C@H](C)CO)C3=O)cc1 | 104.3* | 1.9 | / | / | 0.1 | /
Cc1c(N=Nc2c(-c3ccc([N+](=O)[O-])cc3)[nH]n(C(N)=S)c2=O)cccc1[N+](=O)[O-] | 22.3 | 34.7 | 32.6 | 16.1 | 35.1 | 62.0*
COc1ccc([C@H]2C[C@H](n3cc(-c4ccc(F)cc4)nn3)[C@@H](O)CN2Cc2cccs2)cc1 | 10.9 | 13.2 | 5.0 | -20.3 | 1.9 | /
O=C(c1ccccc1Br)N1CCN(Cc2ccc3c(c2)OCO3)CC1 | -14.9 | 8.2 | 42.7* | 8.5 | 6.3 | 9.6
O=C(CCN1CCCCC1)NCC[C@@H]1CC[C@H](NC(=O)Cc2cccnc2)[C@H](CO)O1 | -1.4 | -3.3 | / | / | -0.7 | /
COc1ccc(S(=O)(=O)Nc2cccc3c2O[C@@H](CN(C)Cc2ccc(Cl)c(Cl)c2)[C@@H](C)CN([C@@H](C)CO)C3=O)cc1 | / | -21.5 | / | / | 0.2 | /
C[C@@H]1CN([C@H](C)CO)C(=O)c2cccc(NC(=O)C3CCCCC3)c2O[C@@H]1CN(C)CC1CC1 | / | 2.2 | / | / | -9.4 | /
CC[n+]1c(/C=C/c2ccc(N(C)C)cc2)ccc2ccccc21 | 89.6* | 11.2 | 52.2* | ? | 47.7 | 89.6*
CO[C@H](CN(C)C(=O)c1cnccn1)[C@H](C)CN([C@H](C)CO)S(=O)(=O)c1ccc(Cl)cc1 | / | 4.2 | / | / | -5.2 | /
Oc1ccc(C[C@H]2CN([C@@H](Cc3ccccc3)CN3CCCC3CN3C(=S)NC[C@@H]3Cc3ccccc3)C(=S)N2CC2CCCCC2)cc1 (some centres not stated) | 15.1 | 1.4 | / | / | 10.7 | /
